The target in assay [1] is Estrogen receptor (Homo sapiens) (UniProt P03372). Description: qHTS assay for small molecule agonists of estrogen receptor alpha signaling (AID 588514).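 Further: 0% = vehicle only and 100% = reference agonist; nearly all actives have a fitted effect of over 70% in size.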 Summed up: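 Efficacy is expressed against 20 nM 17-beta-estradiol (100%) and DMSO basal (0%); EC50 from Hill equation. Assay: beta-lactamase reporter in ER-alpha-UAS-bla HEK 293 cells, 18 h compound incubation, CCF4 detection.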
Estrogen receptor (Homo sapiens), sequence (P03372 whole entry, looked up): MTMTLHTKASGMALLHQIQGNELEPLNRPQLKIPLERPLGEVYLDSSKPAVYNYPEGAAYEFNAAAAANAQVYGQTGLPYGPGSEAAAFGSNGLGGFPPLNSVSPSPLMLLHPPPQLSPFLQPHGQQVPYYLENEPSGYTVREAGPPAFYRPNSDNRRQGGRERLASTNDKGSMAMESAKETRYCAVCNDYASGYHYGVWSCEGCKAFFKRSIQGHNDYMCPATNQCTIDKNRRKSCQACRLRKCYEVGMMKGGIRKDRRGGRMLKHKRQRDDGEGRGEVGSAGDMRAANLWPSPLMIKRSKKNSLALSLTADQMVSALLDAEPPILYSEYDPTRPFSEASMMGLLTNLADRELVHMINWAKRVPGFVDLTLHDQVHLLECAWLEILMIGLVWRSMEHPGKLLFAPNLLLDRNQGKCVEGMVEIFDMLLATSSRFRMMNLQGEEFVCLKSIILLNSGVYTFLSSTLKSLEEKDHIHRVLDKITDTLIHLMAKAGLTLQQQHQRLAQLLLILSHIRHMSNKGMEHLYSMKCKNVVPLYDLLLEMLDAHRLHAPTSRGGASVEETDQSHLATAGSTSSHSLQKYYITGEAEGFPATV

For assay [2], the target named is Bile acid receptor (Homo sapiens) (UniProt Q96RI1). Kind of assay: qHTS assay for small molecule antagonists of farnesoid X receptor signaling (AID 588526). Further: potency means the concentration at half of the fitted maximal effect. Summed up:
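Concentration-response titrations were fitted to the Hill equation for half-maximal inhibition and maximal response, with data normalised to 50 uM chenodeoxycholic acid and DMSO control wells. Cells: FXR-UAS-bla HEK293T, dialyzed FBS.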
A general note: qHTS replaces the single test concentration by a dilution series.

The target is the same in assay [3]. Kind of assay: qHTS assay for small molecule agonists of farnesoid X receptor signaling (AID 588527).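 Further: series mostly up to about 77 µM; 0% = vehicle basal and 100% = reference agonist.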 The conditions noted are these: HEK293T FXR-UAS-bla, beta-lactamase ratio, 16 h; activation: stronger effect = higher value. The essentials: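 FXR-UAS-bla HEK293T, 10% dialyzed FBS; cpds up to 92 uM titration, 16 h 37 C; CCF4 dye 2 h RT; fluorescence. Normalized to chenodeoxycholic acid 100 uM (100%) and DMSO (0%); Hill fit gives EC50, efficacy.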

Assay [4] in a line: qHTS assay for small molecule agonists of retinoid X receptor alpha signaling (AID 588544). Particulars: HEK293T RXRa-UAS-bla, beta-lactamase reporter, 18 h; 530 nm emission.
Assay [5] is described as follows: qHTS assay for small molecule agonists of the antioxidant response element (ARE) signaling pathway (AID 651741; active means well fitted activation curve with a large enough effect in the signal ratio; the % refers to the signal ratio; further: potency means the concentration at half of the fitted maximal effect; on activation: % of control where 0% means no effect). The essentials: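 Reporter: beta-lactamase under ARE, stably in HepG2. Exposure: 16 h, 37 C, compounds delivered in DMSO by pin tool after 5 h cell preincubation. Readout: FRET substrate fluorescence after 2 h at RT.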
Assay [6] concerns the target Androgen receptor (Homo sapiens) (UniProt P10275). Description: qHTS assay for small molecule agonists of androgen receptor signaling (AID 588515; active means well fitted curve in the direction sought with a large enough effect in the signal ratio, with a control signal flat; the % refers to the signal ratio; further: on the % scale 0 is the no-effect control and ±100 the full control effect). The conditions noted are these: AR-UAS-bla HEK293, beta-lactamase ratio, agonist 16 h; stronger effect = higher value. Summed up: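 Stimulation of an AR-responsive β-lactamase reporter in GripTite HEK293 cells was measured after 16 h compound exposure at 37 °C, via CCF4 fluorescence after 2 h RT. EC50 from Hill fits, normalized to R1881 at 30 nM.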

The target is the same in assay [7]. Kind of assay: qHTS assay for small molecule antagonists of androgen receptor signaling (AID 588516; active means well fitted curve in the direction sought with a large enough effect in the signal ratio, with a control signal flat, not every such curve was filed as active; the % refers to the signal ratio; further: on the % scale 0 is the no-effect control and ±100 the full control effect). The essentials:
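Compounds tested in titration against 10 nM R1881 in AR-responsive bla reporter HEK 293 cells; CCF4 fluorescence (460/530 nm) after 16 h exposure gave IC50 and efficacy.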

For assay [8], the target named is Glucocorticoid receptor (Homo sapiens) (UniProt P04150). Description: qHTS assay for small molecule antagonists of glucocorticoid receptor signaling (AID 588533; active means well fitted inhibition curve with a large enough effect in the signal ratio, with a control signal flat, not every such curve was filed as active; the % refers to the signal ratio;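 further: cells stimulated with 2 nM dexamethasone as agonist; on the % scale 0 is the no-effect control and ±100 the full control effect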). Summed up:
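Antagonist-mode qHTS: compound titrations added to GRE-bla HeLa cells, then dexamethasone 2 nM final; 18 h, 37 C. CCF4 FRET fluorescence normalized to dexamethasone and DMSO; IC50 from Hill fit.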

The nature of assay [9]: qHTS assay for small molecule activators of the human pregnane X receptor (PXR) signaling pathway (AID 720659; call rule not given here; further: 0% is about no effect).
In assay [10] the target is Peroxisome proliferator-activated receptor delta (Homo sapiens) (UniProt Q03181). Kind of assay: qHTS assay for small molecule antagonists of peroxisome proliferator-activated receptor delta signaling (AID 588535; active means well fitted inhibition curve with a large enough effect in the signal ratio, with a control signal flat, not every such curve was filed as active; the % refers to the signal ratio). The essentials:
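Inhibition of PPAR-delta response element-driven beta-lactamase expression is measured in HEK293T cells exposed to a compound titration series for 18 hrs at 37 C. Half-maximal inhibition comes from Hill equation fitting.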

A short description of assay [11]: qHTS assay for small molecule activators of the nuclear factor-kappa B (NF-kB) signaling pathway (AID 651749; active means well fitted activation curve with a large enough effect in the signal ratio; the % refers to the signal ratio; further: series mostly up to about 77 µM; % of control where 0% means no effect). The conditions noted are these: NF-kB-bla ME-180 cells, beta-lactamase FRET ratio, 16 h; activation: stronger effect = higher value. Summed up:
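Human ME-180 cervical cells with an NF-kB-bla construct; compounds added via 23 nL pin transfer, DMSO as vehicle; incubation 16 hr. Reporter activity measured by FRET disruption.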

Assay [12] has as its target Luciferin 4-monooxygenase (Photinus pyralis) (UniProt P08659). Description: Biochemical firefly luciferase enzyme assay for NPC (AID 624030; active means well fitted inhibition curve with a large enough effect;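 further: purified P. pyralis luciferase at 10 nM with luciferin and ATP substrate; series mostly up to about 59 µM; 0% = DMSO and -100% = full luciferase inhibition by PTC124 control; nearly all actives have a fitted effect of over 70% in size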). Summed up: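 Counter-screen for direct inhibition of the luciferase enzyme by approved-drug library compounds, run at 10 nM enzyme in 50 mM Tris acetate (final). Luminescence was read within 5 min of enzyme-buffer addition and normalized to PTC124 versus DMSO (0%).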

These results are taken from PubChem BioAssay (NCATS).

Results filed as inconclusive are left out. Active and inactive are the calls of the source. Unless noted, the call rests on the fitted dose curve.

Bile acid receptor (Homo sapiens), sequence (Q96RI1 whole entry, looked up): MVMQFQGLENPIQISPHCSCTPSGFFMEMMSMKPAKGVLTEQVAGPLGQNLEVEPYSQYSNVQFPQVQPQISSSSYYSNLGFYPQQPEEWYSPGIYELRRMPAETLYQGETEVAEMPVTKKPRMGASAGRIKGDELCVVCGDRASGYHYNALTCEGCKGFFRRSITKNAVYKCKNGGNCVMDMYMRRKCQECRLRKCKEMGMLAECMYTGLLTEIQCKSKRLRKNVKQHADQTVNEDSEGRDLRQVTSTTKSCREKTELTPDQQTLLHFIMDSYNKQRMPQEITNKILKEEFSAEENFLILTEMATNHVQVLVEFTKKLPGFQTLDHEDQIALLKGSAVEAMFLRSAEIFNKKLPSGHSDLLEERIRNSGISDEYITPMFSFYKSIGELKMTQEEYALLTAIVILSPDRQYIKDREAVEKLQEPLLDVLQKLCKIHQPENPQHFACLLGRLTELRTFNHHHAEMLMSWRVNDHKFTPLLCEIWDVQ
Peroxisome proliferator-activated receptor delta (Homo sapiens), sequence (Q03181 whole entry, looked up): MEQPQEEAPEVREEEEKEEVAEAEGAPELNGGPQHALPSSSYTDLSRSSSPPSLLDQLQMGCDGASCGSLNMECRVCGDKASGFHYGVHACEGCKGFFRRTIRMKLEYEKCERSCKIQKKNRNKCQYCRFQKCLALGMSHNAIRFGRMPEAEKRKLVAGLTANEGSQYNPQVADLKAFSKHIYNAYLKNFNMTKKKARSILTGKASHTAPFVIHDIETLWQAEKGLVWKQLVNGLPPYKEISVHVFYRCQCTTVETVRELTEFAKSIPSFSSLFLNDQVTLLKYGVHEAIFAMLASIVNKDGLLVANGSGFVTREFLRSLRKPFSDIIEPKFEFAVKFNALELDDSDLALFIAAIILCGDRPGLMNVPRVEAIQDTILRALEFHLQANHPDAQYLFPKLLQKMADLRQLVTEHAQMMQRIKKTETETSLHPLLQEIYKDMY
Glucocorticoid receptor (Homo sapiens), sequence (P04150 whole entry, looked up): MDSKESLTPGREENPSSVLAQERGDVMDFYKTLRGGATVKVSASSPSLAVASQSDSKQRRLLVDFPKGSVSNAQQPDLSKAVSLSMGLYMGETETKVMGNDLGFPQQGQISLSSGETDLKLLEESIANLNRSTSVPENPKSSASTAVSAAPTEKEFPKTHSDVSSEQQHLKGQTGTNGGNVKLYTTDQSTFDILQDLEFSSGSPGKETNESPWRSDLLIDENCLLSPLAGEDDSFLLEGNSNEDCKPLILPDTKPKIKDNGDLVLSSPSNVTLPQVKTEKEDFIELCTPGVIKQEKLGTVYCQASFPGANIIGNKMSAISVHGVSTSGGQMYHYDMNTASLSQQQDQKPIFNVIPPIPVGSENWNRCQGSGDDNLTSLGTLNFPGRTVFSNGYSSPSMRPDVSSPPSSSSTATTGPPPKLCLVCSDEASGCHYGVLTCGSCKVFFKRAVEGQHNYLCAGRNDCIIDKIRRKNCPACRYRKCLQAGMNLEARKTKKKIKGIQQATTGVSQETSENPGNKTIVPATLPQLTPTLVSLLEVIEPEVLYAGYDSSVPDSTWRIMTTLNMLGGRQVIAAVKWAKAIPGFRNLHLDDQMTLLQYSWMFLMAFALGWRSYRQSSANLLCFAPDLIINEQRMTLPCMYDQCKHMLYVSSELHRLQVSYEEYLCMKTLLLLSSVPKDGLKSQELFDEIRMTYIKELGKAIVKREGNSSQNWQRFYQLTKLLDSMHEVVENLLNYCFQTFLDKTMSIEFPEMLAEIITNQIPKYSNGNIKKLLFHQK
Androgen receptor (Homo sapiens), sequence (P10275 whole entry, looked up): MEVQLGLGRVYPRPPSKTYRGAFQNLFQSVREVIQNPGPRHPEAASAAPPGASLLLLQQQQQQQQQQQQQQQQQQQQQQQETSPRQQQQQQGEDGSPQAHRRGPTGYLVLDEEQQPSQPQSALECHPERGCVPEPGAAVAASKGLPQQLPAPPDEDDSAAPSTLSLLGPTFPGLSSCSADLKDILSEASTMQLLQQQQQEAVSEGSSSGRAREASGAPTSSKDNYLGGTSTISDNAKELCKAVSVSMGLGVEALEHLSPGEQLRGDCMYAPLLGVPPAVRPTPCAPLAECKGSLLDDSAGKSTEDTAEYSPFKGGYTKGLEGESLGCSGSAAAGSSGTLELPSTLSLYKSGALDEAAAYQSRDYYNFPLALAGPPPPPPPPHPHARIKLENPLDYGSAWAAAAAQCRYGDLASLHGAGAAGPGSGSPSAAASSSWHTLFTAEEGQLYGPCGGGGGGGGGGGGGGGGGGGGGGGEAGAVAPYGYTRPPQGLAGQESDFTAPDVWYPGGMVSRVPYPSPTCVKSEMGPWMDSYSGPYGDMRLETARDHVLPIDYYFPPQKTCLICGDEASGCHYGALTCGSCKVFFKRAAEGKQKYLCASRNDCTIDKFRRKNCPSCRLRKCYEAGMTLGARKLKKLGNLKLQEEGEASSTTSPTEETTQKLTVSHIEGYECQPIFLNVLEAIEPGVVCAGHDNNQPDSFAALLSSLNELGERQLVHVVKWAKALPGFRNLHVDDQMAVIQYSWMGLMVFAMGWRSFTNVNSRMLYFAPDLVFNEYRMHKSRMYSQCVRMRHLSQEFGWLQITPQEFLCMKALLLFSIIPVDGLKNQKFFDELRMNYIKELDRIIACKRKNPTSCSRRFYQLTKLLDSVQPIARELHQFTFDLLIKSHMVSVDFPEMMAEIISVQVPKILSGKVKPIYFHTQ
Luciferin 4-monooxygenase (Photinus pyralis), sequence (P08659 whole entry, looked up): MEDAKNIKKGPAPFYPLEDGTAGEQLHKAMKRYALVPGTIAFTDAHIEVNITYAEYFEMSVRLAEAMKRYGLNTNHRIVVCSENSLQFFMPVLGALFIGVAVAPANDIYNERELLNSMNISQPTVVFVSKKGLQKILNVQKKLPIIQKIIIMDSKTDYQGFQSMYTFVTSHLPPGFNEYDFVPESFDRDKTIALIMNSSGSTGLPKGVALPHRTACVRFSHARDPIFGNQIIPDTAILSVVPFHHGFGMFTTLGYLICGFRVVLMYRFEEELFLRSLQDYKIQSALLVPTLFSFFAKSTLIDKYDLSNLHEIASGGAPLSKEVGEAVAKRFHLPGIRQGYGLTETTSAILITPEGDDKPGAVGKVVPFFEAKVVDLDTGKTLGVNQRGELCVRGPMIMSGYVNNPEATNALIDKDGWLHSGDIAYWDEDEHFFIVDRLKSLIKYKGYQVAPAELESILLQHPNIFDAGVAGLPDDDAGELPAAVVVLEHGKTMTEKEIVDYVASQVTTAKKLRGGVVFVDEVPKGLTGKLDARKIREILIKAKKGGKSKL

For the compound `CCC[CH2][Sn]([Cl])([CH2]CCC)[CH2]CCC`, the Potency entry in [1] is “inactive”. In addition, the Potency is 35.5 µM (active) in assay [2] and 24.3 µM (active) in assay [5]. Moreover, the activation in [3] was 7.19% (inactive). Besides, in assay [4], the max response was -0.857%.
Regarding `COP(=O)(OC)SCn1c(=O)oc2cc(Cl)cnc21`, the Potency entry in assay [1], in [7] and in assay [8] was “inactive” in each case. In addition, the activation in [6] was 7.35% (inactive). For the same compound, the call in assay [9] was inactive.
In the case of `COc1cc(OC)nc(NC(=O)NS(=O)(=O)c2ncccc2OCC(F)(F)F)n1`, the Potency entry in assay [1], in assay [2], in assay [8], in assay [10] and in [5] was “inactive” in each case. Further, the activation is 0.378% (inactive) in assay [3] and -0.186% (inactive) in assay [11]. Besides, the max response in [4] is -19.3%.
As to `CCOc1nc(F)cc2nc(S(=O)(=O)Nc3c(Cl)cccc3Cl)nn12`, the Potency result in assay [1], in assay [2] and in assay [10] was “inactive” in each case. Besides, the activation in assay [3] is -0.748% (inactive); in assay [11] it was 0.211% (inactive). Moreover, the max response in [4] is 3.57%. Also, the compound was called inactive in assay [9].
`O=[N+]([O-])Nc1nccn1Cc1ccc(Cl)nc1`: the Potency result in assay [1], in assay [7], in assay [2], in assay [8] and in assay [10] was “inactive” throughout. The activation is 20.9% (inactive) in assay [6] and -1.97% (inactive) in assay [11]. Besides, the max response in assay [4] was -15.2%. Further, the outcome in assay [9] was inactive.
In the case of `CC(C)(C)C(O)C(Oc1ccc(-c2ccccc2)cc1)n1cncn1` (stereo not drawn), the Potency entry in [1], in [2], in assay [8] and in assay [10] was “inactive” throughout. Moreover, the activation in assay [6] was -4.84% (inactive); in [3], 2.98% (inactive); in assay [11], -1.06% (inactive). Further, the Potency in assay [5] is 68.6 µM (active).
Consider `CC1(C)CC/C(=C\c2ccc(Cl)cc2)C1(O)Cn1cncn1` (stereo not drawn), for which the Potency entry in assay [1], in [7], in assay [8] and in [12] was “inactive” each time. For the same compound, the activation in assay [6] was -0.862% (inactive). Besides, the max response in [4] is 6%.
As for `CC(C)C1(C)N=C(c2nc3ccccc3cc2C(=O)O)NC1=O` (stereo not drawn), the Potency entry in assay [1], in assay [2] and in assay [8] was “inactive” each time. In assay [4], the max response was 5.36%.
As to `CCCCCCCCCCCCCCC(Br)C(=O)O` (stereo not drawn), the Potency result in assay [1], in assay [2] and in [8] was “inactive” throughout. In addition, the activation in [3] was 4.69% (inactive). In addition, in assay [5], the Potency was 21.7 µM (active). Moreover, the call in assay [9] was inactive.
For `CCCCC(O)(Cn1cncn1)c1ccc(Cl)cc1Cl` (stereo not drawn), the Potency result in assay [1], in [2] and in assay [8] was “inactive” in each case. Besides, the activation in [6] is -10.4% (inactive); in [3] it was -2.88% (inactive); in assay [11], 0.388% (inactive).
`CNC(=O)O/N=C/C(C)(C)S(C)(=O)=O`: in assay [1], the Potency result is “inactive”. Moreover, the activation in assay [6] was 1.32% (inactive); in [11] it was -1.23% (inactive). The max response in [4] was -16.6%. Besides, the compound was called inactive in assay [9].
For `CS/C(C)=N/OC(=O)N(C)SN(C)C(=O)O/N=C(\C)SC`, the Potency entry in [1], in assay [7], in [2], in assay [8] and in assay [10] was “inactive” in each case. In addition, the activation in [6] is -1.29% (inactive); in assay [11], -0.513% (inactive). Also, in assay [9], the call was inactive.
With `CCOP(=O)(OCC)SCS(=O)(=O)C(C)(C)C`, the Potency entry in assay [1], in [2], in assay [8] and in assay [10] was “inactive” throughout. Further, the figures for the activation in assay [6] and in assay [3] were 11.8% (inactive) and -5.69% (inactive), respectively. The max response in assay [4] was found to be 4.6%. The compound was classed as inactive in assay [9].
For `CC(C)N(C(=O)COc1nnc(C(F)(F)F)s1)c1ccc(F)cc1`, the Potency result in assay [1], in assay [2], in assay [8] and in [10] was “inactive” throughout. The activation in assay [3] was 0.828% (inactive); in assay [11], -1.4% (inactive). Moreover, the Potency in [5] is 48.6 µM (active).
For the compound `Clc1ccc(-c2cc(Cl)c(Cl)cc2Cl)cc1Cl`, the Potency result in [1] and in [8] was “inactive” in each case. For the same compound, the activation in assay [6] was -4.76% (inactive); in assay [3], 4.78% (inactive); in assay [11], 5.08% (inactive). In addition, in [9], the call was inactive.
